Screening results as filed in PubChem BioAssay.
This is a sample that favours compounds with a hit; in the whole collection about 1.2% have one here.
PKM2 act: increases activity of human pyruvate kinase M2; P14618; purified PKM2, Kinase-Glo ATP luminescence, activation; response scale: 0% is enzyme alone, no compound; Potency, µM (titrated, usually from 57.5 µM), inactives show at the highest dose activation, actives largely listed as activators; hit rate 0.34% among 260,000; AID 1631; also: potency is read from the fitted curve at half-maximal effect; nearly all actives have a fitted effect of over 55% in size
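Purified hPK-M2 (>95%) run at intermediate activity with 0.1 mM ADP and 0.5 mM PEP in 50 mM imidazole pH 7.2, KCl, MgCl2; 1 h room temperature. ATP formed read by Kinase-Glo luminescence; normalized to uninhibited and no-enzyme controls.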
GALK inhibitor: blocks human galactokinase activity | P51570 | Purified GALK, Kinase-Glo residual ATP luminescence | Potency, µM (top dose mostly 57.5 µM), without a hit: at the highest dose activity change, negative = inhibition, actives largely listed as inhibitors | hit rate 0.007% among 270,000 | AID 1868; also: potency is read from the fitted curve at half-maximal effect
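ATP-depletion format; final 35 uM ATP, 100 uM D-galactose, 5 nM enzyme; pH 8.0 HEPES/Mg2+ buffer; 60 min RT; luminescence read 10 min after detection reagent.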
rTrxR1 inhibitor: inhibitors of rat thioredoxin reductase 1. Potency, µM (series often up to 114 µM), for inactives: at the top dose activity change, negative = inhibition, hits mostly inhibitors. O89049. AID 588453. hit rate 1% among 390,000. recombinant rTrxR1, NADPH fluorescence consumption, selenite substrate; also: potency is read from the fitted curve at half-maximal effect; nearly all actives have a fitted effect of over 65% in size
Target sequence (O89049 whole entry, looked up): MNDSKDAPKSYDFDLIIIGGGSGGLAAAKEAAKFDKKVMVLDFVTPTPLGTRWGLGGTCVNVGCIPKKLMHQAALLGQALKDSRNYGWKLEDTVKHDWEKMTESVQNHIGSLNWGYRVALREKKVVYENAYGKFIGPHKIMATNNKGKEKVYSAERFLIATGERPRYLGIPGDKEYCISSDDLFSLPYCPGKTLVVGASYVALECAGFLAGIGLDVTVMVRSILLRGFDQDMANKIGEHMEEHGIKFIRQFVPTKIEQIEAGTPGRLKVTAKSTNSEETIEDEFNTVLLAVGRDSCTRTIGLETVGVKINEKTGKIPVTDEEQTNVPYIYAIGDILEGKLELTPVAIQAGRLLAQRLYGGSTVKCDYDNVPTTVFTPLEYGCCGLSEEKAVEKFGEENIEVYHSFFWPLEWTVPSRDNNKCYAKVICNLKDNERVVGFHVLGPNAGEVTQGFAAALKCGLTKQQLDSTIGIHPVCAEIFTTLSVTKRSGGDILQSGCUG
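Rat TrxR1 (90 nM in the dispensed reagent) was pre-reduced with 400 uM NADPH for 5 min at room temperature, then incubated with compound for 15 min. After 400 uM selenite was added, NADPH fluorescence (Ex 340/Em 450 nm) was followed for 8 min.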
TrxR1 substrate: substrates of rat thioredoxin reductase 1. Potency, µM (titrated, usually from 114 µM), inactives show at the top dose activity change, negative = substrate turnover. hit rate 0.01% among 390,000. purified TrxR1 substrate turnover, NADPH consumption readout. O89049; also: potency is read from the fitted curve at half-maximal effect; nearly all actives have a fitted effect of over 50% in size
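Rat TrxR1, dispensed at 90 nM, was prereduced with 400 uM NADPH (final) for 5 min at ~22 deg C, then incubated with compound 15 min before 400 uM selenite. A first-read NADPH fluorescence drop versus no-compound background flagged substrates.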
PI4K2A block: inhibitors of human PI4K2A; Q9BTU6; purified PI4K2A, ADP-Glo luminescence, 1 h; stronger effect = lower value; activity change, negative = inhibition, % at 76.9 µM; hit rate 0.13% among 420,000; AID 1346378; in the data active = activity change below about -50%; inconclusive = mostly about -30% to -49%;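 also: -100% = wells without enzyme as full effect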
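PI4K2A activity was measured by ADP-Glo luminescence: enzyme (4 ug/mL stock) and phosphatidylinositol (1.2 mM stock) in Tris pH 7.5/MgCl2/EGTA/Triton X-100 buffer were reacted with ATP (300 microM stock) for one hour at ambient temperature.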
* marks the source's active call; other numbers are inactive results; ? = inconclusive; / = not tested or not shown; [ ] = dose if it differs, or a comment. Unless noted, calls follow the shape of the dose curve; as a rule, active = well fitted curve in the direction sought with a large enough effect; inconclusive = small, poorly fitted or top-dose-only effect, or another doubt; inactive = no such curve, though single readings can be large; an effect the other way counts as inactive or inconclusive. Unless noted, % is scaled to controls: 0 for no effect and ±100 for the full control effect.

SMILES	PKM2 act	GALK inhibitor	rTrxR1 inhibitor	TrxR1 substrate	PI4K2A block
O=C(COC(=O)c1ccc(NS(=O)(=O)c2cccs2)cc1O)Nc1nc2ccccc2s1	-2%	1%	36%	5%	-5
COc1ccc(-c2cc3c(nn2)-c2ccccc2C3=O)cc1	-69%	14%	20%[57.1 µM]	3%[57.1 µM]	-56*
COc1ccc(CNC(=O)C2CCN(C(=O)c3ccc(-n4ccc5ccccc54)s3)CC2)cc1	/	/	15%[57.1 µM]	2%[57.1 µM]	-2
Cc1ccc(S(=O)(=O)Cc2ccc(C(=O)O)o2)cc1	-4%	1%	25µM*	0%	-4
COc1ccc(NC(=S)Nc2cccc([N+](=O)[O-])c2)cc1	-6%	2%	18µM*	-6%	-6
Cc1ccc(CN(Cc2cccnc2)C(=O)CN2C(=O)COc3ccccc32)o1	28µM*	4%	?	7%[11.4 µM]	2
Cc1cn([C@H]2C[C@H](O)[C@@H](/C=C/C(=O)NCc3ccco3)O2)c(=O)[nH]c1=O	/	/	/	/	1
Cc1ccc(NC(=O)Cn2cc(C(=O)c3ccco3)c3ccccc32)cc1	/	/	1%[57.1 µM]	8%[57.1 µM]	3
N#CC1=C(N)C(C#N)(C#N)C2(C(=O)Nc3ccccc32)C2CCCC=C12 (stereo unspecified)	-2%	1%	56µM*	-7%	-2
COc1cccc(NC(=O)NC2CCCCN(Cc3ccc(C)cc3)C2=O)c1 (stereo unspecified)	/	/	/	/	-7
CCC[C@H]1[C@@H](OC(=O)NCCc2c[nH]c3ccccc23)CC[C@@]23CCCN2C(=O)CCC[C@@H]13	/	/	/	/	-2
COc1ccc(-c2nnc(SCC(=O)NCCc3ccc(OC)c(OC)c3)nc2-c2ccc(OC)cc2)cc1	/	/	-13%	-10%	-2
Cc1ccc(NC(=O)/C(=C\c2ccco2)NC(=O)c2ccco2)cc1	/	13%	?	-4%[57.1 µM]	-4
COc1ccc(OC)c(NS(=O)(=O)c2cc3c(cc2Cl)N(C(C)=O)CCO3)c1	/	/	18µM*	9%[11.4 µM]	-1
CN(C(=O)/C=C/c1ccco1)c1ccccc1C(=O)O	-1%	7%	28µM*	-2%	2
COc1ccccc1C(C)NCC(=O)c1c(C)[nH]c2ccccc12 (stereo unspecified)	/	/	20µM*	-3%	/
O=C(NC(=S)Nc1ccc(S(=O)(=O)N2CCCCC2)cc1)c1ccccc1	1%	-3%	11µM*	3%[57.1 µM]	-10
COC(=O)CCC/C=C1/SCC(NC(=O)c2ccccc2)C1O (stereo unspecified)	0%	-1%	50µM*	-19%	-5
Cc1ccc(S(=O)(=O)/N=C2/C=C(Sc3ncn[nH]3)C(=O)c3ccccc32)c(C)c1	-27%	1%	/	/	/
CN(C)c1ccc(CN(C(=O)/C=C/c2ccco2)C2CCS(=O)(=O)C2)cc1 (stereo unspecified)	0%	4%	-13%[57.1 µM]	-8%[57.1 µM]	3
CCN(CC)C(=O)N1CCN(/[N+]([O-])=N/Oc2ccc([N+](=O)[O-])cc2[N+](=O)[O-])CC1	/	/	22µM*	-8%	/
O=c1c(Cl)c(Cl)cnn1Cc1ccccc1Cl	21%	1%	20µM*	5%	-7
COc1ccc(/C=N/Nc2snc(SC)c2C#N)cc1OC	-14%	0%	-22%	-8%	-54*
O=C(/C=C/c1ccco1)N1CCCC(c2ccccc2)C1 (stereo unspecified)	17%	0%	32µM*	0%	-20
CN(C)c1ccc(NC2=C(Cl)C(=O)c3ccccc3C2=O)cc1	-7%	/	2.8µM*	4%	?
SMILES	PKM2 act	GALK inhibitor	rTrxR1 inhibitor	TrxR1 substrate	PI4K2A block
CC(C)(C=O)C1=CC(=O)c2ccccc2C1=O	15%	-2%	45µM*	12%	-2
O=C(/C=C/c1ccc(OC(F)F)cc1)OCC(=O)N1CCN(C(=O)c2ccco2)CC1	4%	0%	3%	3%	-7
C#CCOCCOCCOCCNc1nc(N2CCN(C(=O)[C@H](CCCCN)n3cc(C(N)[C@H](C)CC)nn3)CC2)nc(N2CCN(C(=O)[C@H](CCC(=O)O)n3cc(C(N)[C@H](C)CC)nn3)CC2)n1 (stereo partly specified)	-10%	1%	56µM*	2%	-9
CN1C(=O)/C(=C/c2cn(CC(=O)NCc3ccco3)c3ccccc23)NC1=S	7.9µM*	5%	/	/	/
O=C(C1CCCN(S(=O)(=O)c2ccc(Br)s2)C1)N1CCN(Cc2ccccc2)CC1 (stereo unspecified)	/	/	/	/	-8
C[C@@H]1C[C@H]2[C@@H](C)C(=O)N3[C@H](c4ccccc4)[C@H](C)C[C@H]3[C@@H](C)C(=O)N2[C@@H]1c1ccccc1	/	/	/	/	-2
COc1ccc(C2Nc3cccc4cccc(c34)N2)cc1Br	/	4%	?	0%	3
Cc1ccc(S(=O)(=O)CCC(=O)N(CCCN2CCOCC2)c2nc3ccccc3s2)cc1	/	/	28µM*	-2%	1
CC1(C)CC(=O)C(C(C#Cc2ccccc2)C2=C(O)CC(C)(C)CC2=O)=C(O)C1	24%	-4%	10µM*	-1%[57.1 µM]	15
COc1ccc(CN(C(=O)/C=C/c2ccco2)C2CCS(=O)(=O)C2)cc1OC (stereo unspecified)	0%[0.46 µM]	-3%	16µM*	-12%	-12
CCN(CC)c1ccc2c(C)c(Cl)c(=O)oc2c1	13%	-1%	-15%	46%	-1
CCN1CCN(C(c2cccc(OC)c2)c2c(O)cc(C)n(Cc3ccco3)c2=O)CC1 (stereo unspecified)	/	/	11µM*	2%[57.1 µM]	-2
O=c1c(CN2CCN(Cc3ccccc3)CC2)coc2ccc(Cl)cc12	-4%	2%	22µM*	13%	5
CC1(C)Cc2c(C#N)c(N3CCN(C(=O)c4ccccc4)CC3)nc(-c3ccco3)c2CS1	?	-5%	32µM*	6%	-10
CN(C)S(=O)(=O)c1cccc(NC(=S)Nc2ccc(Cl)cc2Cl)c1	2%	0%	?	-12%	-3
COC(=O)c1nnn(-c2cccc(C)c2)c1C(=O)OC	/	/	1%	-3%	3
COc1ccccc1-c1nc2n(n1)C(c1ccccc1Cl)C(C(=O)Nc1cccnc1)=C(C)N2 (stereo unspecified)	/	/	-2%	0%	1
CC(C)(C)n1ncc2c(=O)n(Cc3ccccc3-c3ccccc3)cnc21	/	/	11%	-2%	/
O=C(c1ccc(Nc2nc3ccccc3n3nnnc23)cc1)N1CCN(c2cccc(C(F)(F)F)c2)CC1	/	/	71µM*	25%	-2
CCCN1C(=O)/C(=C/c2ccc(C)o2)SC1=Nc1ccc(OCC)cc1	13µM*	2%	?	-6%	-6
Cc1cn2c(=O)cc(COC(=O)c3cccc(NC(=O)c4ccccc4C)c3)nc2s1	/	/	7%[57.1 µM]	5%[57.1 µM]	2
Cc1ccccc1Cn1cc(COC(=O)NCCc2c[nH]c3ccccc23)nn1	/	/	/	/	-4
CCc1ccc(-c2nc(CS(=O)CC(=O)NCc3ccccc3)c(C)o2)cc1 (stereo unspecified)	/	2%	32µM*	2%	-4
CC1CCCC(NC(=O)COC(=O)/C=C/c2ccc([N+](=O)[O-])cc2)C1C (stereo unspecified)	/	/	1%	-4%	9
Cc1cccc(-n2c(SCC(=O)NCc3ccco3)nnc2-c2ccco2)c1	-1%	0%	-16%[57.1 µM]	9%	7
CC(=O)CC[C@@H]1CC[C@]2(CCCN(C(=O)C(C)(C)C)C2)O1	/	/	/	/	-4
